Experimental data reported in PubChem BioAssay AID720519 (National Center for Advancing Translational Sciences (NCATS), 2013).
Inconclusive results are not listed. Where a call stands in place of a potency, no number is given. Activity calls are given as the source filed them. Calls follow the shape of the dose curve; as a rule, active = well fitted activation curve with a large enough effect; inconclusive = small, poorly fitted or top-dose-only effect; inactive = flat fitted curve, though single readings scatter.

assay: qHTS for Inhibitors of Cell Surface uPA Generation: Confirmatory Assay for Cherry-picked Compounds; conditions: cell surface uPA activity generation, qHTS confirmation; series mostly up to 115 µM
Excerpt: The overall objective of this project is to perform a quantitative high throughput screen (qHTS) to identify novel compounds that inhibit the generation of cell surface urokinase activity. The urokinase plasminogen activator (uPA) is one of the two primary endogenous systems that mediate plasminogen activation into plasmin. Members of this system, including uPA and its receptor (uPAR), are overexpressed in several malignant tumors. This system plays a major role in adhesion, migration, invasion and metastasis of cancer cells. Small molecule inhibitors of the uPA system will serve as probes to understand the molecular mechanisms of the uPA cascade and better understanding the micro-environmental circumstances that facilitate the activation of plasminogen by uPA, and finally may provide novel candidate agents for anticancer drug therapy.
[…] […] Upon inhibition of the uPA activation cascade, the subsequent cell surface uPA activity-dependent translocation of LF into the cytoplasm is inhibited. ATP-Lite is used to measure intracellular ATP concentrations (measure cell viability) which remain increased if LF entry into the cytoplasm is inhibited. This validation assay was performed using a small set of cherry picked compounds. Activation of cell viability (increase in luminescence signal) due to inhibition of the cell surface uPA generation is the desired outcome of this assay.
NIH Chemical Genomics Center [NCGC]
NIH Molecular Libraries Probe Centers Network [MLPCN]
Assay Submitter (PI): Thomas Bugge, National Institute of Dental and Craniofacial Research, NIH
Cultured RAW 264.7 were dispensed into 1536-well clear bottom, white walled tissue culture plates at a density of 4000 cells/well and were incubated overnight (12-16 h) at 37 C in a 5% CO2 incubator. Serially diluted compounds (1:5 dilution) in 23 nl DMSO were added to cells (0.0024 uM to 3.83 uM final concentration). […] Compound and reagent-treated plates were incubated for 24 h at 37 C in a 5% CO2 incubator. Three microliter of PerkinElmer ATPlite was then added to each well and luminescence was detected using the PerkinElmer ViewLux plate reader for a 5 sec exposure.

Row | SMILES | Potency
1 | Cc1cccc(-c2nc(CS(=O)CC(=O)NCc3cccs3)c(C)o2)c1 (stereo not given) | inactive
2 | N#Cc1ccccc1Sc1ccccc1C(=O)Nc1ccc(Br)cc1 | inactive
3 | COc1cccc(NC(=S)NCc2ccc3c(c2)cc(C)n3C)c1 | inactive
4 | COc1ccc(CCN=c2c([N+](=O)[O-])nn(-c3cccc(C)c3)n2O)cc1OC | inactive
5 | O=C(Nn1cnnc1)c1ccc(Cl)cc1 | inactive
6 | CCOC(=O)C1CCCN(CC(=O)Nc2ccc(C(=O)Nc3ccccc3OC)cc2)C1 (stereo not given) | inactive
7 | Cc1cc(C)nc(NC(=O)CSc2nccc(C)n2)n1 | inactive
8 | CC(=O)n1cc(/C=N/NC(=O)c2ccc([N+](=O)[O-])cc2)c2ccccc21 | inactive
9 | O=c1[nH]c(SCc2cccc(Cl)c2)nc2ccccc12 | inactive
10 | COc1ccc(CN2CCN(Cc3ccc(C(F)(F)F)cc3)CC2)cc1 | inactive
11 | Cc1ccc(N=C2SCCCN2C(=O)c2cccc(N3C(=O)CCC3=O)c2)cc1Cl | inactive
12 | C[C@@H](NC(=O)c1nc[nH]c1C(=O)NCc1ccc(CNC(=O)OC(C)(C)C)cc1)c1ccccc1 | inactive
13 | O=C(c1cc2cc([N+](=O)[O-])ccc2s1)N1CCOCC1 | inactive
14 | CC(C)C(NC(=O)Cc1ccccc1)C(=O)N1CCN(c2cccc(Cl)c2)CC1 (stereo not given) | inactive
15 | COC(=O)c1cc(CNC(=O)c2ccc(N3CCCC3)c([N+](=O)[O-])c2)ccc1OC | inactive
16 | CCc1ccccc1NC(=O)CN(C)C(=O)CSc1nnc(Nc2cccc(C)c2C)s1 | inactive
17 | O=C(CSc1ccc([N+](=O)[O-])cn1)Nc1nccs1 | inactive
18 | CC(=O)Nc1ccc(OS(=O)(=O)c2c(C)cc(C)cc2C)cc1 | inactive
19 | COc1ccc(OC)c(NC(=O)C2CCCN2C(=O)C2CCC(C)CC2)c1 (stereo not given) | inactive
20 | N#CCC(=O)N/N=C/c1ccc(OCC(=O)Nc2ccc(F)cc2)cc1 | inactive

Row | SMILES | Potency
21 | CCOc1cc(C(=S)N2CCOCC2)ccc1OC(=O)c1cccc(C)c1 | inactive
22 | Cc1cccc(NC(=O)c2cc3c(=O)n4ccccc4nc3s2)c1 | inactive
23 | COc1ccc(-c2csc(NC(C)c3nc4cc(C(=O)NCCCO)ccc4n3Cc3ccc(C)cc3)n2)cc1 (stereo not given) | inactive
24 | COc1ccccc1NC(=O)COc1ccc(C(=O)NCc2ccccc2)cc1OC | inactive
25 | O=C(Cc1ccc(Cl)cc1)c1c[nH]c(C(=O)NCCCn2ccnc2)c1 | inactive
26 | Cc1ccc2[nH]c(CN3CCN(C)C(CCO)C3)c(C)c2c1 (stereo not given) | inactive
27 | CCOC(=O)Cc1csc(NC(=O)Nc2cccc(OC)c2)n1 | inactive
28 | Fc1ccc(N2CCN(c3nc(CN4CCOCC4)nc4scc(-c5ccccc5)c34)CC2)cc1 | inactive
29 | CC(=O)Oc1ccc(OC(C)=O)c(SCCCCCCl)c1 | inactive
30 | COc1cccc(C(=O)NCC(c2ccco2)N2CCc3ccccc3C2)c1 (stereo not given) | inactive
31 | Cn1c(=O)c2c(ncn2CCO)n(C)c1=O | inactive
32 | CCOCCOc1cc(NCc2ccccc2)c2ncn(C(C)C)c2c1 | inactive
33 | CC(=O)c1ccc(NC(=O)Nc2ccc(Br)cc2C)cc1 | inactive
34 | O=C(CCCC(=O)N1CCN(c2ccccc2F)CC1)c1ccccc1 | inactive
35 | C#CCOCCOCCOCCNc1nc(N2CCOCC2)nc(N2CCN(C(=O)[C@H](CCC(=O)O)n3cc([C@@H](N)CCCCN)nn3)CC2)n1 | inactive
36 | Cc1ccc(C2=NS(=O)(=O)N(C)C(C(=O)NC3CCCC3)=C2)cc1 | inactive
37 | C[C@H](CO)N1C[C@H](C)[C@H](CN(C)S(=O)(=O)c2cn(C)cn2)Oc2ccc(NC(=O)Nc3ccc(C(F)(F)F)cc3)cc2CC1=O | inactive
38 | COc1cccc(C(=O)NCc2ccc3[nH]c(C)cc3c2)c1 | inactive
39 | CCOc1cc(C(=O)OCC(=O)c2cc(C)n(CC3CCCO3)c2C)ccc1OCC(=O)N1CCOCC1 (stereo not given) | inactive
40 | CC(=O)Nc1nc2ccccc2[nH]1 | inactive
